According to the OligoGym collection:
Note: reference of the scale not given here.

Each sequence was assayed against FAM163B (assay: pooled miR-30 sensor sort-seq; sequence = guide strand). Settings: shRNA.
For TTCTTGCAGCAGTAGTACTGGA, the sensor-assay potency score (higher = more potent) was -0.857. In the case of TCCGACTCGTCCTTCTTGCAGC, the sensor-assay potency score (higher = more potent) is reported as -1.44. Sequence TTGCGGTTGGAGTGCAGCGGGG has a sensor-assay potency score (higher = more potent) of -1.47. For TAGCACAGAACAGCGATGATGC, the sensor-assay potency score (higher = more potent) was -0.556. For TTGGTCAGCACCAGGTTGCGGT, the sensor-assay potency score (higher = more potent) was -0.802. TCGCAGTGGGAGCAGCTGCGGC showed a sensor-assay potency score (higher = more potent) of -1.52. In the case of TCCTGCAGGAAGAAGGTGGGGG, the sensor-assay potency score (higher = more potent) is reported as -0.682. TTGTAGAGCACGCGCTCCCCGC gave a sensor-assay potency score (higher = more potent) of -1.32. Work on TAGAGCACGCGCTCCCCGCCGT yielded a sensor-assay potency score (higher = more potent) of -0.76. For TCTTGCAGCAGTAGTACTGGAG, the sensor-assay potency score (higher = more potent) was -0.35. For TTCTGGCTGAAGGAGGTGGAGG, the sensor-assay potency score (higher = more potent) was -1.34. With TCCTCCGACTCGTCCTTCTTGC the sensor-assay potency score (higher = more potent) was -1.53.

Each sequence was assayed against FAM164C in the same assay as above. Settings: shRNA.
With TAGTCTTCGGATCTGCACCCAC the sensor-assay potency score (higher = more potent) was -0.402. Sequence TTCTTGATGGTCTTACACTTGG has a sensor-assay potency score (higher = more potent) of -0.537. TAATTTTCTGTAGCTCTCCGTT gave a sensor-assay potency score (higher = more potent) of -0.559. TTTACTGCTGAAGAGAAGCAGA gave a sensor-assay potency score (higher = more potent) of -0.62. Work on TTTCTTTCTGCTTTGCATCAAA yielded a sensor-assay potency score (higher = more potent) of -1.22. For ATCACTTTCTGGATCTTGCTGG, the sensor-assay potency score (higher = more potent) was 0.553. Work on TTTGTTGCTCAAAAGCTGCTTC yielded a sensor-assay potency score (higher = more potent) of 0.134. TAGAGGTGGAAGACAGTTCTTG gave a sensor-assay potency score (higher = more potent) of -0.364. Work on TTATCCAGAATCAACTCTTTGT yielded a sensor-assay potency score (higher = more potent) of -0.353. Work on TAGCTCTGCAGGCAGATCTGGG yielded a sensor-assay potency score (higher = more potent) of -1.11. Work on TTGATGGTCTTACACTTGGGAA yielded a sensor-assay potency score (higher = more potent) of -1.53.

These sequences were tested against FAM174A in the same assay as above. Settings: shRNA.
TTGGCATCAAACAACGTGTTGT gave a sensor-assay potency score (higher = more potent) of -0.0509. Work on TTCTAAAGGTGTCAATTCCATA yielded a sensor-assay potency score (higher = more potent) of -1.28. TGATCGTCCGTCTCAAGCCCGG was tested, and the sensor-assay potency score (higher = more potent) was -1.42. With AAGTACACCAGCACCGCGCCGC the sensor-assay potency score (higher = more potent) was -0.391. With TCTTCTTCTCATCCTGACCGTC the sensor-assay potency score (higher = more potent) was -0.459. ATATCTCCTAGTCTTTCGGTTT showed a sensor-assay potency score (higher = more potent) of -1.26. In the case of TAGTCTTTCGGTTTCTTCTTCT, the sensor-assay potency score (higher = more potent) is reported as 0.156. With TAGTTCAGGCAGCAACAGCAGG the sensor-assay potency score (higher = more potent) was -1.17. In the case of TATCTCCTAGTCTTTCGGTTTC, the sensor-assay potency score (higher = more potent) is reported as -1.02. TGTTAGTGTCCAAAACTCCATA showed a sensor-assay potency score (higher = more potent) of -0.864. ATTTTCTATGTTAGTGTCCAAA was tested, and the sensor-assay potency score (higher = more potent) was -1.74. With TTCTTCTTCTCATCCTGACCGT the sensor-assay potency score (higher = more potent) was -0.117.
